# Bioassay records deposited in PubChem BioAssay by SRMLSC.
# Shown are actives, neighbours in structure and some others; about 6.8% of the full set was active somewhere.
# MK inhibit: S. pneumoniae MK inhibitors, primary screen, biochemical, PK/LDH-coupled NADH absorbance; purified MK, PK/LDH-coupled NADH absorbance 340 nm; 65,000 compounds, 0.48% hits; inhibition, % at 10 µM; mevalonate kinase [Streptococcus pneumoniae D39];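 active means ranked among the strongest by inhibition in the single 10 µM screen, a fixed top-ranked set picked for dose follow-up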
# Fluor 339 460: intrinsic fluorescence of library compounds, ex339/em460 – biochemical, MLSMR library, data from DPM-DC assay, artefact control, profiling panel | AID 709, 2007 | fluorescence fold increase at 10 µM | compound autofluorescence, ex339/em460 nm, NADH buffer; hits give high values; 1 = no-compound wells, NADH background | 65,000 compounds, 5.5% hits;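 active means at 10 µM, mean starting fluorescence two-fold or more over control wells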;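 further: signal is the first read of a kinetic run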
# PMK inhibit: S. pneumoniae PMK inhibitors, primary screen, biochemical, mevalonate pathway, pilot trial included | 65,000 compounds, 0.49% hits | purified PMK, PK/LDH-coupled NADH absorbance 340 nm | phosphomevalonate kinase (Streptococcus pneumoniae D39) | inhibition, % at 10 µM | AID 539, 2006;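 active means top-ranked compounds by inhibition in the single 10 µM screen, taking a fixed number of the strongest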;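 further: 0% = full reaction with DMSO carrier and 100% = background rate without enzyme reaction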
# A340 absorber: compound light absorbance at 340 nm, profiling panel, artefact control, biochemical, MLSMR library, data from PS, PMK, MK assays. fold change at 10 µM. compound absorbance at 340 nm, fold over control. 65,000 tested, under 10 active;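 active means at 10 µM dose, initial 340 nm absorbance at least 2 fold that of control wells; inactive means change under 2 fold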;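 further: initial absorbance extrapolated from kinetic A340 decline of NADH oxidation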
# NADH coupling: inhibitors of PK/LDH coupling enzymes, profiling panel, artefact control, biochemical, MLSMR library; IC50, µM (doses to about 10 µM), without a hit: at the highest dose inhibition; coupled PK/LDH NADH assays, four targets; 65,000 compounds, 0.02% hits;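 active means single-dose screening hits from any of four coupled enzyme assays that gave an IC50 when retested across doses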;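 further: the DPM-DC format reads NADH fluorescence rather than 340 nm absorbance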
# Spn DPM-DC inh: S. pneumoniae DPM-DC inhibitors, primary screen, biochemical, PK/LDH-coupled NADH fluorescence; diphosphomevalonate decarboxylase (Streptococcus pneumoniae D39); purified DPM-DC; calls only at 10 µM; 65,000 compounds, 0.49% hits;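 active means the 320 compounds with the highest percent inhibition in the single-dose primary screen, excluding strongly autofluorescent ones, cut at about 32% in these data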;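 further: kinetic rate of NADH fluorescence loss reporting ADP formed by the decarboxylase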
# An asterisk follows results filed as active; i = inactive; / = no result shown; + = active, no number.
SMILES,MK inhibit,Fluor 339 460,PMK inhibit,A340 absorber,NADH coupling,Spn DPM-DC inh
COc1ccc(C2=NOC(C(=O)NCCCN3CCOCC3)C2)cc1 (centres undefined),0,1.1,3,0.99,2%,i
CC1(C)CC(=O)c2cc(OCC(=O)NCCCN3CCN(c4ccc(F)cc4)CC3)ccc2O1,0,3.6*,9,1,5%,i
O=C1CCCCCN1C(=O)c1cccc(C(=O)N2CCCCCC2=O)c1,10,1.1,11,0.97,7%,i
O=C(Cn1nc(Cl)nc1Cl)c1cc2ccccc2oc1=O,8,2.2*,13,0.97,12%,i
Cc1cccc(-c2c3c(=O)n(C)c(=O)n(C)c3c3c(C)cc(C)nn23)c1,9,1.1,11,1.1,7%,i
Cc1ccc(C)c(S(=O)(=O)C(C#N)c2nc3ccccc3nc2N2CCCC2)c1 (centres undefined),5,3.4*,0,1,3%,/
CN(C)c1oc(-c2ccccc2Cl)nc1C#N,5,2.7*,11,1.1,3%,i
Cc1ccccc1Cn1cc(NC(=O)c2cc3nc(-c4ccco4)cc(C(F)(F)F)n3n2)cn1,13,3*,14,1.1,23%,+
Cc1c(C(=O)NCC2CCCO2)oc2ccc3c(c12)C(=O)CC(C)(C)O3 (centres undefined),4,3*,13,1,13%,i
N#Cc1ccsc1NC(=O)COc1ccc(-c2nnco2)cc1,0,1,10,1,3%,i
CC1=CCP(=O)(c2ccccc2)C1 (centres undefined),2,1.1,19,1,7%,i
COC(=O)[C@H](CCSC)NC(=O)N1CCN(c2cccc(C(F)(F)F)c2)CC1,9,1.1,6,0.99,5%,i
COc1ccc(CCn2c(N)c(C#N)c3nc4ccccc4nc32)cc1OC,8,1.6,0,1,6%,i
CCOC(=O)N1CCC(Nc2c(NCCCN(CC)c3cccc(C)c3)c(=O)c2=O)CC1,11,1.1,2,1,4%,i
N#Cc1cc2c(nc1SCc1cccnc1)CCCCC2,8,1.1,0,1.1,3%,i
Cc1ccc(N(CC(=O)Nc2cccc(C)c2)S(=O)(=O)c2cccc3nonc23)cc1,4,1,6,0.99,3%,i
CCOCCOC(=O)C1=C(C)NC2=C(C(=O)CC(c3cccs3)C2)C1c1ccsc1 (centres undefined),4,2.1*,0,1.1,2%,/
CCOc1ccc(C)cc1S(=O)(=O)n1ccc(C)n1,7,1,4,0.98,5%,i
CCC1Oc2ccc(C)cc2N(CC(=O)NCCN2CCCCCC2)C1=O (centres undefined),0,1.1,25*,1,8%,i
Cc1n[nH]c(C)c1Cc1ccc(C(=O)O)cc1,9,1.1,3,1.1,4%,i
Cc1cc(NCCCn2ccnc2)n2c(nc3ccccc32)c1C#N,4,3.4*,1,1,1%,/
CCOC(=O)c1[nH]c2ccc(OC)cc2c1NC(=O)c1nonc1C,12,1.1,15,1,9%,i
CN(C(=O)C1CCCO1)c1nnc(-c2ccncc2)s1 (centres undefined),4,2.6*,8,0.99,3%,/
CN(C)C(=O)CSc1nnc(-c2cc(-c3cccs3)nc3ccccc23)o1,2,4.9*,18,1,10%,/
CCOC(=O)Cc1c(C)c2c(C)[nH]nc2oc1=O,0,1.3,15,0.98,7%,i
SMILES,MK inhibit,Fluor 339 460,PMK inhibit,A340 absorber,NADH coupling,Spn DPM-DC inh
CC(=O)Oc1ccc(CCC(C)OC(C)=O)cc1 (centres undefined),0,1,0,1,2%,i
COc1ccc(CCNc2oc(COc3ccccc3)nc2C#N)cc1,9,1.1,0,1,3%,i
Clc1ccc(COn2nnc3ccccc32)c(Cl)c1,7,1.1,6,1.1,4%,i
CCOC(=O)c1cc2c(=O)n3ccccc3nc2n(CCOC)c1=NC(=O)c1ccncc1,6,2.2*,0,1.1,3%,/
Cc1ccc(NC(=O)C(C)N2C(=O)c3ccccc3C2=O)cc1 (centres undefined),8,1.1,11,1,6%,i
COc1ccc(-c2nc(C#N)c(NCCN(C)C)o2)cc1,6,2.1*,9,1.1,8%,/
COc1ccc(C2CC(=O)C(C=NCCN3CCN(C(C)=O)CC3)=C(O)C2)cc1OC (centres undefined),6,1.1,13,1,6%,i
CN(C(=O)c1cccc(C#N)c1)c1nnc(-c2ccccn2)s1,19,2.1*,15,1,12%,i
CCOC(=O)c1nn(-c2ccccc2)c(=O)c2c(N)scc12,7,1.1,14,1,7%,i
CC(C)C1N=C2c3ccccc3N=C(SCC#N)N2C1=O (centres undefined),7,2.6*,8,1.1,8%,i
COC(=O)Cc1c(C)c2c(O)cc(C)cc2oc1=O,13,2.1*,0,1.1,7%,/
COC(=O)c1cc(OC)c(OC)c(OC)c1N,11,2.3*,4,1.1,7%,i
COc1ccc(Nc2oc(-c3cccs3)nc2C#N)cc1,0,1.9,2,1.1,9%,i
O=C(NCCCN1CCOCC1)c1cc2c(=O)[nH]c3ccccc3c2s1,9,4.7*,4,1.1,7%,/
CCCS(=O)(=O)N1CCCC(C(=O)NCCc2ccc(OC)c(OC)c2)C1 (centres undefined),0,1.1,7,1,2%,i
O=c1oc2c3c4c(cc2cc1-c1nc2ccccc2[nH]1)CCCN4CCC3,21,2.1*,71*,0.9,11%,/
O=C(NCc1ccco1)c1cnn2c(C(F)F)cc(-c3ccccc3)nc12,11,2.1*,4,1.1,12%,i
CCOC(=O)c1cncc(NC(=O)c2ccccc2)c1,8,0.61,16,1,20%,+
O=C(Cn1cccc1)N1CCN(C(c2ccccc2)c2ccccc2)CC1,7,1,11,0.98,12%,i
CCOc1ccccc1-c1nc(C(N)=O)c2[nH]c(=O)n(-c3ccccc3)c2n1,0,3*,11,1.1,8%,i
